The record followed here is PubChem BioAssay (NCATS).

Assay [1] has as its target Lysosomal acid glucosylceramidase (Homo sapiens) (UniProt P04062). In words: Glucocerebrosidase-p2 (AID 348; in the data active = potency below about 10 µM; note: potency is the fitted concentration of half-maximal effect). The settings on record: purified GBA, blue fluorogenic substrate, 40 min. The method in brief:
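Compounds titrated from 0.6 nM upwards against 0.2 nM enzyme in pH 5.9 citric acid/KH2PO4, taurocholate, tween-20; blue fluorogenic substrate 80 uM, 40 min room temperature, stopped and read Ex 365/Em 440 for AC50.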

The nature of assay [2]: AP1 Signaling Pathway (AID 357). Note: % is set by controls: 0 for no effect and ±100 for the full control effect. The settings on record: ME-180 AP-1-bla reporter, EGF-induced, beta-lactamase ratio, 5 h; at 7.69 µM (top of the series) unless noted. The method in brief: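 Cells are seeded overnight, exposed to compound titrations and an EC50 level of EGF for 5 hours at 37 °C, then loaded with CCF4 dye for 2.5 hours. Beta-lactamase activity under the AP-1 element is read as a blue/green ratio.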

In assay [3] the target is Cytochrome P450 1A2 (Homo sapiens) (UniProt P05177). Briefly: p450-cyp1a2 (AID 410; calls by dose curve; note: potency is the fitted concentration of half-maximal effect). The settings on record: recombinant CYP1A2, luciferin-ME demethylation, luminescence; series mostly up to 57 µM. In a few lines: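 Human CYP1A2 (20nM) demethylated Luciferin-ME at its Km (100uM) in 100mM KPO4. After 10 min compound preincubation, NADPH regeneration ran the reaction 60 min at room temperature. Luciferin was read by luminescence, normalized to 57 uM furafylline.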
Chain of Cytochrome P450 1A2 (Homo sapiens) (P05177 whole entry, looked up): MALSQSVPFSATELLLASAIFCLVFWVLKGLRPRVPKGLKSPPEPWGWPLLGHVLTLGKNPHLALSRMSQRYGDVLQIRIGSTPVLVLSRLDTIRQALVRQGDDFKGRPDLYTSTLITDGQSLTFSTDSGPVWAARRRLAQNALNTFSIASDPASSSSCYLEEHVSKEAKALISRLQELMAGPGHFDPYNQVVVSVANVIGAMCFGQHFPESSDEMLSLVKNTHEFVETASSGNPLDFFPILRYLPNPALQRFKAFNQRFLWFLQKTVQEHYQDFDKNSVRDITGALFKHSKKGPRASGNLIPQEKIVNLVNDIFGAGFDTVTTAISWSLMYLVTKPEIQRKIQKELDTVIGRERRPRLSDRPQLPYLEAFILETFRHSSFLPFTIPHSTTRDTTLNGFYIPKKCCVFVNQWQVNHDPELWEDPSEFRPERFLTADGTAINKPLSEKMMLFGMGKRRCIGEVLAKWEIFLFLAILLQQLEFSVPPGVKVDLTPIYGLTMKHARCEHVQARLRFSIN

A short description of assay [4]: NFAT Signaling Pathway (AID 444).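 Note: carbachol stimulus at about its EC50 of 1 µM final; % is set by controls: 0 for no effect and ±100 for the full control effect.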 The settings on record: Jurkat NFAT-bla M1, carbachol, beta-lactamase ratio, 5 h; at 7.69 µM (top of the series) unless noted. The method in brief:
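Jurkat cells with NFAT-driven β-lactamase reporter and co-expressed M1 receptor, stimulated with carbachol (final 1 uM, ~EC50), compound titration, 5 h at 37 °C. CCF4 loaded 1 h at RT; 460/530 nm ratio gave %activity and AC50.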

Assay [5] can be described thus: Stat Signaling Pathway (AID 446).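 Note: ME-180 cervical cancer cells given 40 pM IL-6 alongside compound; SIE-controlled beta-lactamase reporter measured as 460/530 nm FRET emission ratio; % is set by controls: 0 for no effect and ±100 for the full control effect.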 The settings on record: ME-180 SIE beta-lactamase reporter, IL-6 stimulated, 5 h; at 7.69 µM (top of the series) unless noted. In a few lines: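 Screening format detects activators and inhibitors alike: ME-180 SIE-bla cells stimulated at 40 pM IL-6 for 5 hrs with compound, then dual-emission beta-lactamase read at 405 nm excitation.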

For assay [6], the target named is Glucocorticoid receptor (Homo sapiens) (UniProt P04150). Briefly: GR-GFP Redistribution (AID 450;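 active = compounds whose dose series gives a full or clear partial fitted curve of increased nuclear translocation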; note: potency is the fitted concentration of half-maximal effect). The settings on record: U2OS GR-GFP nuclear translocation, laser cytometry, 2 h.
Chain of Glucocorticoid receptor (Homo sapiens) (P04150 whole entry, looked up): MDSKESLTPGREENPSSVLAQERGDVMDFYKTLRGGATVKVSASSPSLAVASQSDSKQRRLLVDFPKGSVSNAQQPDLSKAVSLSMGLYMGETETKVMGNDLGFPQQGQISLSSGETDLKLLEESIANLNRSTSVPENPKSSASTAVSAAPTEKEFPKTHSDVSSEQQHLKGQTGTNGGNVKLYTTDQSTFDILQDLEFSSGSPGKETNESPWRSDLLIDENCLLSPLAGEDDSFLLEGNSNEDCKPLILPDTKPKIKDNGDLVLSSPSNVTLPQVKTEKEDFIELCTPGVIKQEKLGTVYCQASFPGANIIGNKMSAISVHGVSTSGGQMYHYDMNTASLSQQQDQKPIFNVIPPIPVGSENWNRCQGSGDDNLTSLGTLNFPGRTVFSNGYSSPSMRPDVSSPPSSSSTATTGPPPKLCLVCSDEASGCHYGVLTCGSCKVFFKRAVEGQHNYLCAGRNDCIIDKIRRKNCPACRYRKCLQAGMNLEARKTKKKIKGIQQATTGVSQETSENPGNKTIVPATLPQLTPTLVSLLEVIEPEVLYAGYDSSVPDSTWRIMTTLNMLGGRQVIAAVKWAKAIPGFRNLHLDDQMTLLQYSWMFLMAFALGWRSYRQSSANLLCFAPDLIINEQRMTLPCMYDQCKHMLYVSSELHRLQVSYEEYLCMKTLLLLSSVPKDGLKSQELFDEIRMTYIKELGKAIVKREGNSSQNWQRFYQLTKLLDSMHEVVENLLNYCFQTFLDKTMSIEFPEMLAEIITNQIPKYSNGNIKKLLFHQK
For assay [7] the target is unchanged. Briefly: GR-EFC Redistribution (AID 451; calls by dose curve; note: potency is the fitted concentration of half-maximal effect). The settings on record: CHO-K1 GR-EFC translocation, beta-gal luminescence, 2 h. The method in brief:
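CHO-K1 cells expressing nuclear EA and GR-ED fragments of b-gal; compounds titrated up to 46 uM final, 2 h at 37 C. GR nuclear translocation read as complemented b-gal luminescence after 1 h RT detection.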

Assay [8] addresses Mitogen-activated protein kinase 10 (Mus musculus) (UniProt Q61831). Briefly: JNK3 AlphaScreen Assay (AID 530).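 Note: kinase came from lysate of stimulated human HepG2 cells; signal reports phosphorylation of biotinylated GST-cJun 1-79 at Ser73 with 10 µM ATP; % is set by controls: 0 for no effect and ±100 for the full control effect.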 The settings on record: JNK3 lysate, c-Jun phosphorylation; series mostly up to 57.1 µM. The method in brief: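 qHTS format: compounds tested as titrations against IL-1beta/TNF-alpha-activated HepG2 lysate JNK3 with biotin-GST-cJun substrate and 10 uM ATP at room temperature. Loss of anti-phospho-cJun AlphaScreen signal indicates inhibition.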
On the technique in general: Bead proximity is the source of the signal in Alpha formats.

Assay [9] addresses 3',5'-cyclic-AMP phosphodiesterase 4B (Homo sapiens) (UniProt Q07343). In words: qHTS Assay for Inhibitors of PDE-IV (AID 607; active = well fitted activation curve with a large enough effect in the main read-out, with a control signal flat, not every such curve was filed as active; note: % of control where 0% means no effect). The settings on record: HEK293 ACTOne CNG channel cells, membrane potential fluorescence; series mostly up to 22.9 µM. In a few lines:
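The readout is membrane depolarisation from a cAMP-sensing CNG channel, detected with a potential dye at ex 535/em 590. Cells were HEK293-derived (endogenous PDE-IV) at 1000 cells/well, titrated up to 22.9 uM final.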

Assay [10] can be described thus: qHTS Assay for Lipid Storage Modulators (AID 1519; calls by dose curve). The settings on record: Drosophila S3 cells, BODIPY lipid droplet/cell ratio, laser cytometry, cells loaded with oleic acid; for activity change, negative = inhibition: at 57.5 µM (top of the series). The method in brief:
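Cells seeded at 5,000 per well were treated with compounds over a concentration series and loaded with oleic acid (400 uM, as added). Lipid droplet fluorescence (488 nm excitation, 500-530 nm channel) was read by laser-scanning cytometry and normalized to 20 uM Triacsin C.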
For orientation: Quantitative high-throughput screening tests each substance at several concentrations.

Assay [11] concerns the target Cytochrome P450 3A4 (Homo sapiens) (UniProt P08684). Briefly: qHTS Assay for Activators of Cytochrome P450 3A4 (AID 885; active = well fitted curve in the direction sought with a large enough effect; an effect the other way counts as inactive or inconclusive; note: nearly all actives have a fitted effect of over 65% in size). The settings on record: recombinant CYP3A4, Luciferin-PPXE luminescence, 60 min; series mostly up to 57.1 µM. The method in brief:
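Steps: enzyme/substrate mix dispensed; compound added, 10 min RT; NADPH regeneration solution added, 60 min RT; luciferin detection buffer stops reaction; 20 min later luminescence measured.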

Assay [12] concerns the target Cytochrome P450 2D6 (Homo sapiens) (UniProt P10635). Briefly: qHTS Assay for Inhibitors and Substrates of Cytochrome P450 2D6 (AID 891; active = well fitted curve in the direction sought with a large enough effect; an effect the other way counts as inactive or inconclusive; note: potency is the fitted concentration of half-maximal effect; nearly all actives have a fitted effect of over 60% in size). The settings on record: recombinant CYP2D6, luciferin-ME EGE luminescence; series mostly up to 57.1 µM. The method in brief:
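Human CYP2D6 (5 nM) with 30 uM Luciferin-ME EGE (at Km) in 100 mM KPO4, compound preincubated 10 min, then NADPH regeneration system for 60 min at room temperature. Luciferin read by luminescence; normalized to 1.43 uM quinidine.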

Assay [13] is described as follows: Confirmation and Secondary Assay for Modulators of Hemoglobin Beta Chain Splicing at IVS2 705 locus (AID 930; active = well fitted curve in the direction sought with a large enough effect; an effect the other way counts as inactive or inconclusive;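 note: HeLa cells stably expressing the EGFP-705 splicing reporter; GFP fluorescence per well restored by corrected splicing of the IVS2-705 intron in EGFP; % of control where 0% means no effect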). The settings on record: HeLa EGFP-705 splicing reporter, GFP fluorescence, 48 h; series mostly up to 38.3 µM. The method in brief:
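First, HeLa EGFP-705 cells are seeded at 500/well in Optimem with 2% FCS and left overnight. Next, compound or DMSO is added for 2 days. Finally wells are laser-scanned and total peak GFP intensity scored.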

Assay [14] addresses Ubiquitin carboxyl-terminal hydrolase 1 (Homo sapiens) (UniProt O94782). Briefly: Inhibitors of USP1/UAF1: Pilot qHTS (AID 504865; active = well fitted curve in the direction sought with a large enough effect; an effect the other way counts as inactive or inconclusive;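 note: rhodamine fluorescence freed from ubiquitin-rhodamine substrate followed over time; top concentration of the series differs between compounds; % is set by controls: 0 for no effect and ±100 for the full control effect; nearly all actives have a fitted effect of over 35% in size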). The settings on record: purified USP1/UAF1, Ub-rhodamine cleavage fluorescence; series mostly up to 54.9 µM. The method in brief: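 In 50mM HEPES pH 7.8 containing 0.5mM EDTA, 1mM TCEP, 0.1 mg/ml BSA and 0.01% Tween-20, 1nM USP1/UAF1 is exposed to compound for 15 min, then Ub-Rho (150nM final) is added and fluorescence is read over time.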

For assay [15], the target named is Cytochrome P450 3A4 (Homo sapiens) (UniProt P08684). In words: qHTS Assay for Inhibitors and Substrates of Cytochrome P450 3A4 (AID 884; active = well fitted curve in the direction sought with a large enough effect; an effect the other way counts as inactive or inconclusive; note: potency is the fitted concentration of half-maximal effect; nearly all actives have a fitted effect of over 50% in size). The settings on record: recombinant CYP3A4, Luciferin-PPXE luminescence; series mostly up to 57.1 µM. The method in brief:
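20 nM human CYP3A4 with 25 uM Luciferin-PPXE (at KM) in 200 mM KPO4, preincubated 10 min with compound; NADPH regeneration started a 60 min RT reaction. Luciferin detected by luminescence, normalized to 57 uM ketoconazole as full inhibition.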

Assay [16] deals with Cytochrome P450 2C19 (Homo sapiens) (UniProt P33261). In words: qHTS Assay for Inhibitors and Substrates of Cytochrome P450 2C19 (AID 899; active = well fitted curve in the direction sought with a large enough effect; an effect the other way counts as inactive or inconclusive; note: nearly all actives have a fitted effect of over 60% in size; note: potency is the fitted concentration of half-maximal effect). The settings on record: recombinant CYP2C19, luciferin-H EGE luminescence; series mostly up to 57.1 µM. In a few lines:
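Luminescent read-out of luciferin formed from Luciferin-H EGE (10uM, equal to KM). Enzyme 5nM in 50mM KPO4; compound added, 10 min at 37C, then NADPH regenerating system for 60 min at 37C. Full inhibition defined by 57uM ketoconazole.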

Assay [17] can be described thus: Confirmation and Secondary Assay for Modulators of Hemoglobin Beta Chain Splicing at IVS2 654 locus (AID 910; active = well fitted curve in the direction sought with a large enough effect; an effect the other way counts as inactive or inconclusive;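 note: HeLa cells stably carrying EGFP split by mutant beta-globin IVS2-654 intron; % of control where 0% means no effect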). The settings on record: HeLa EGFP-654 splicing reporter, GFP fluorescence, 48 h; series mostly up to 38.3 µM. The method in brief:
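HeLa cells stably expressing EGFP interrupted by β-globin IVS2-654 intron, seeded overnight in Opti-MEM/2% FCS, then treated 2 days at 37 °C. Restored splicing read as total peak GFP intensity per well by laser scanning cytometry (488 nm excitation, 500–520 nm emission); 500 nM antisense PNA as control.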

Setting [18] is: measured here: cell count channel max response.
Where [19] appears, read: measured here: lipid channel max response.

Records with an inconclusive call do not appear. The source made the active and inactive calls. Unless noted, calls come from the whole dose curve; as a rule, active = well fitted curve in either direction with a large enough effect (not every such curve was filed as active); inconclusive = small, poorly fitted or top-dose-only effect, or another doubt; inactive = flat fitted curve, though single readings scatter. Some results are limits rather than exact numbers.

Chain of Cytochrome P450 3A4 (Homo sapiens) (P08684 whole entry, looked up): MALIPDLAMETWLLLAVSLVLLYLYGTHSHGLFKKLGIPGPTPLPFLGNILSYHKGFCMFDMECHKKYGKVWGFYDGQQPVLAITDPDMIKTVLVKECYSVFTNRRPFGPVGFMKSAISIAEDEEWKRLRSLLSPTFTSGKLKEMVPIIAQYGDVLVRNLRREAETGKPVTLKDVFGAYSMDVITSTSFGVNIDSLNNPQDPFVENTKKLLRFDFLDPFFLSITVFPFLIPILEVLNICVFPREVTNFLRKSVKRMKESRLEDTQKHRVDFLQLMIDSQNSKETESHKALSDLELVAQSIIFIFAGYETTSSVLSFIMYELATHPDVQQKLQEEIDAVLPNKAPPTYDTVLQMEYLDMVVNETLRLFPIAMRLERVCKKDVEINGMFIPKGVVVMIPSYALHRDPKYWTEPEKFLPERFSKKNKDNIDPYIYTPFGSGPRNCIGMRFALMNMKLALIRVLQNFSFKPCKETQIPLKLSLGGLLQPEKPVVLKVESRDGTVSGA
Chain of Lysosomal acid glucosylceramidase (Homo sapiens) (P04062 whole entry, looked up): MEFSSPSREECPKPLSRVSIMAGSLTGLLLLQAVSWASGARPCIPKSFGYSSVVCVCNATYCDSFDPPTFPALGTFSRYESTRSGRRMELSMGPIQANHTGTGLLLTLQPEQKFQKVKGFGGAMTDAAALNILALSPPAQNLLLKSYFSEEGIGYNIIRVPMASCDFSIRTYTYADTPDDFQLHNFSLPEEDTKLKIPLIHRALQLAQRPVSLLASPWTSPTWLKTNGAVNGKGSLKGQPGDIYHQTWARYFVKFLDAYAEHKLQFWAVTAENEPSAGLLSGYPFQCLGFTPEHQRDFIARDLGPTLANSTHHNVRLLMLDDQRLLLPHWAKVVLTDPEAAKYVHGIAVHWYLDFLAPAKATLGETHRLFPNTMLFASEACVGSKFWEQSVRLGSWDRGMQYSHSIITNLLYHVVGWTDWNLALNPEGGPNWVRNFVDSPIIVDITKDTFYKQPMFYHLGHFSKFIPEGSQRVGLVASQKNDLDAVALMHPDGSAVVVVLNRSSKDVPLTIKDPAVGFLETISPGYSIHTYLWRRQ
Chain of Cytochrome P450 2C19 (Homo sapiens) (P33261 whole entry, looked up): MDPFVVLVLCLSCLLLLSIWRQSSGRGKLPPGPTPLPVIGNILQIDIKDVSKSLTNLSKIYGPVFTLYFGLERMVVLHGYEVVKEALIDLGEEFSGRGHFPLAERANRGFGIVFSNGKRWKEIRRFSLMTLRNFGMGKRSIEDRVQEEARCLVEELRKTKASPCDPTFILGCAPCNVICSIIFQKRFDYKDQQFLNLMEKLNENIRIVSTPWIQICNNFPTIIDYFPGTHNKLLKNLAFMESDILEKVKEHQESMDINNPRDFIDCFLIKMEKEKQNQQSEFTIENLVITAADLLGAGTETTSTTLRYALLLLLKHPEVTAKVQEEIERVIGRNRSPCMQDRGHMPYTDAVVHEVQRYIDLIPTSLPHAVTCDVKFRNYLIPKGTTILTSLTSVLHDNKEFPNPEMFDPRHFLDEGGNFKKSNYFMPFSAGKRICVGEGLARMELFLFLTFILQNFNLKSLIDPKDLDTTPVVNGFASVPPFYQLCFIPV
Chain of 3',5'-cyclic-AMP phosphodiesterase 4B (Homo sapiens) (Q07343 whole entry, looked up): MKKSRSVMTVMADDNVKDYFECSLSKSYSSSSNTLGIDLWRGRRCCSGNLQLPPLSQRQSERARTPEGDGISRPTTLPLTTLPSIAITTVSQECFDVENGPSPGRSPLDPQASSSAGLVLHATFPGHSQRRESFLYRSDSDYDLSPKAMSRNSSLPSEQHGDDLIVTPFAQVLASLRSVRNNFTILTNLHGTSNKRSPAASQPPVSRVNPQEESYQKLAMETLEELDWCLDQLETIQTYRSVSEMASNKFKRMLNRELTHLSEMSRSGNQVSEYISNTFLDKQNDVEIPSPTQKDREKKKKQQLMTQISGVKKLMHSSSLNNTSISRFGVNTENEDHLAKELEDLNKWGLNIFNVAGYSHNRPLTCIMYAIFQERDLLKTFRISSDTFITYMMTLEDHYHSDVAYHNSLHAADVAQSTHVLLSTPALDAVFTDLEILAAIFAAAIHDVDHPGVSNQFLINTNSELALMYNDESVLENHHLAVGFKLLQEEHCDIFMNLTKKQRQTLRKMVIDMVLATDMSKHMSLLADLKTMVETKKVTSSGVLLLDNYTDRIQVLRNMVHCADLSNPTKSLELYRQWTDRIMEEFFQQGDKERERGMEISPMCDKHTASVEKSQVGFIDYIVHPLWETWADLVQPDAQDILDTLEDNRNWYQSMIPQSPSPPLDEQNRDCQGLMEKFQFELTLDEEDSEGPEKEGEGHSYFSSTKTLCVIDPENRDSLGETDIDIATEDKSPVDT
Chain of Ubiquitin carboxyl-terminal hydrolase 1 (Homo sapiens) (O94782 whole entry, looked up): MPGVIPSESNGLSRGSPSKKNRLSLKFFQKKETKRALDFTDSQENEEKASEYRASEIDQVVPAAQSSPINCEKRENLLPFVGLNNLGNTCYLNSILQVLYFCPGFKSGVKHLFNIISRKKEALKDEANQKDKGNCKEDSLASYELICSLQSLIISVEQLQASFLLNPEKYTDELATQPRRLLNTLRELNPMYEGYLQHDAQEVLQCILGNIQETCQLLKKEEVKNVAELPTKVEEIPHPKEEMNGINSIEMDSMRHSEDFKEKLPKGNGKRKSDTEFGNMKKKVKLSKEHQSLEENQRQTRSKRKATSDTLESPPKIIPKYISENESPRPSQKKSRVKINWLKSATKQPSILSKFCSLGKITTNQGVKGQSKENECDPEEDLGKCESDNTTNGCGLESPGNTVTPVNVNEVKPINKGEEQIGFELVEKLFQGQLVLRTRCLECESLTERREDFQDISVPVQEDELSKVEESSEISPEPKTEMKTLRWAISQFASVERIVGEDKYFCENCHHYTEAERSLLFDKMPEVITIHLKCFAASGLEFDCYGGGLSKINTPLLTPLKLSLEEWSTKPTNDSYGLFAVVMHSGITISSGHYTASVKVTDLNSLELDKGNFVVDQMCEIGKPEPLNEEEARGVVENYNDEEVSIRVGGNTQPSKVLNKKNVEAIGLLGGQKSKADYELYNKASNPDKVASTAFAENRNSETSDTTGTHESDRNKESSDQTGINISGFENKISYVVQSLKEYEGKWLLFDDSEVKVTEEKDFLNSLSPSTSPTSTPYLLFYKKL
Chain of Cytochrome P450 2D6 (Homo sapiens) (P10635 whole entry, looked up): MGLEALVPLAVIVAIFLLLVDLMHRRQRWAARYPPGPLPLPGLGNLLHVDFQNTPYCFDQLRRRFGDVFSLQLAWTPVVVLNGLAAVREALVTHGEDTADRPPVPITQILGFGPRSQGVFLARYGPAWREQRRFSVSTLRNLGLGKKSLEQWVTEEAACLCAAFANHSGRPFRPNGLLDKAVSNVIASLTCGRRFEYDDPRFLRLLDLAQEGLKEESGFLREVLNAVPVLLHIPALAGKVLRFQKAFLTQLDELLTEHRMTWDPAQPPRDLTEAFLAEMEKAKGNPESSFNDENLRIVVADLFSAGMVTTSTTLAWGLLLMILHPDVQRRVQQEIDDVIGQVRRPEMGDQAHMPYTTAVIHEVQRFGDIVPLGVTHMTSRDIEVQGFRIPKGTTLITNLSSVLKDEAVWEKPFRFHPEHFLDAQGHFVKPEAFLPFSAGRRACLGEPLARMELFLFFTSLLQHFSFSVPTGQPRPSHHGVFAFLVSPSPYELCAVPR

For the compound `COc1ncc2nc(-c3ccc(Cl)cc3)c(=O)n(-c3ccccc3)c2n1`, the Potency in assay [1] is > 11.4 µM (inactive); in assay [3] it was 1.58 µM (active); in [6], > 9.22 µM (inactive); in [7], > 46 µM (inactive). For the same compound, the activity change, negative = inhibition was -12.8% (inactive) in assay [2], -0.099% (inactive) in assay [4] and -0.888% (inactive) in [10]. Moreover, the activity, negative = inhibition in [5] was 0.109% (inactive). Moreover, the Potency entry in assay [8] and in [9] was “inactive” in each case. In addition, the max response in assay [10] (setting [18]) was found to be 12%; in assay [10] (setting [19]) it was 16.2%.
With `Cc1cccc(CNc2ccnc(-c3ccccc3CN(C)C)n2)c1`, the Potency is 11.5 µM (inactive) in [1], 3.16 µM (active) in assay [3], > 46 µM (inactive) in assay [7] and 2.51 µM (active) in assay [12]. Moreover, the activity change, negative = inhibition in [2] is -18% (inactive); in assay [4], -18.8% (inactive); in assay [10], 3.61% (inactive). Besides, the activity, negative = inhibition in assay [5] was -5.22% (inactive). Also, the Potency entry in assay [8], in [11] and in [14] was “inactive” each time. Moreover, the compound was classed as inactive in assay [13]. The max response was -8.06% in [10] (setting [18]) and -5.18% in [10] (setting [19]).
For `COc1ccccc1-c1ccc2ncnc(N(C)C)c2c1`, the Potency was > 11.4 µM (inactive) in assay [1]; 1.26 µM (active) in assay [3]; > 46 µM (inactive) in assay [6]; > 46 µM (inactive) in assay [7]; 5.01 µM (active) in assay [15]; 0.501 µM (active) in assay [16]. The figures for the activity change, negative = inhibition in assay [2], in assay [4] and in assay [10] were -19.5% (inactive), -2.93% (inactive) and 4.68% (inactive), respectively. Also, in assay [5], the activity, negative = inhibition was -12.7% (inactive). In addition, the Potency entry in assay [8], in assay [11] and in [17] was “inactive” each time. Also, the compound was classed as inactive in [13]. The max response is -12.6% in assay [10] (setting [18]) and -7.7% in assay [10] (setting [19]).
In the case of `Cc1cccc(CNc2nc(-c3cccc(NS(C)(=O)=O)c3)nc3ccccc23)c1`, the Potency in assay [1] is > 11.4 µM (inactive); in [3], 15.8 µM (active); in assay [6] it was > 46 µM (inactive); in [7], > 46 µM (inactive); in [15] it was 5.01 µM (active); in [16], 2.51 µM (active). Moreover, the activity change, negative = inhibition in assay [2] is -27.3% (inactive); in assay [4], -6.18% (inactive); in [10] it was 1.31% (inactive). Besides, the activity, negative = inhibition in [5] is -23% (inactive). Also, the Potency result in assay [8], in assay [11] and in assay [17] was “inactive” in each case. Moreover, the call in assay [13] was inactive. The max response in assay [10] (setting [18]) is -11.9%; in [10] (setting [19]), -11.1%.
`CNc1nc(-c2ccccc2OC)nc2ccccc12`: the Potency was > 11.4 µM (inactive) in assay [1], 0.398 µM (active) in assay [3], > 46 µM (inactive) in assay [6] and > 46 µM (inactive) in assay [7]. The activity change, negative = inhibition was 7.61% (inactive) in [2], -10.4% (inactive) in assay [4] and 2.04% (inactive) in assay [10]. Further, the activity, negative = inhibition in assay [5] is 17.7% (inactive). Further, the Potency entry in assay [8], in assay [9], in assay [11], in assay [16], in assay [17] and in assay [14] was “inactive” each time. Moreover, the compound was classed as inactive in assay [13]. Further, the results for the max response in assay [10] (setting [18]) and in assay [10] (setting [19]) were -10.6% and -7.86%, respectively.
